# CYP2C19 inhib – inhibitors of human CYP2C19; P33261; CYP2C19 Supersomes, luciferin-H EGE luminescence, 30 min; inhibition, % at 5 µM; hit rate 21% among 96,000;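 active = CYP2C19 inhibition above a set limit at 5 µM in the primary screen, cut at about 50% in these data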;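 note: plate controls were negative control wells for no effect and 2.5 mM tranylcypromine positive control for full effect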
# CD11b adhes enh – enhancers of human CD11b/CD18 binding to fibrinogen | K562 CD11b/CD18 adhesion to fibrinogen, ATPlite luminescence | activation, % at 10 µM | hit rate 0.07% among 93,000;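 active = 10 µM primary screen giving 50% or more activity, confirmed by 40% or more on retest at that dose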
# Target sequence (P05107 whole entry, looked up, other chains not shown): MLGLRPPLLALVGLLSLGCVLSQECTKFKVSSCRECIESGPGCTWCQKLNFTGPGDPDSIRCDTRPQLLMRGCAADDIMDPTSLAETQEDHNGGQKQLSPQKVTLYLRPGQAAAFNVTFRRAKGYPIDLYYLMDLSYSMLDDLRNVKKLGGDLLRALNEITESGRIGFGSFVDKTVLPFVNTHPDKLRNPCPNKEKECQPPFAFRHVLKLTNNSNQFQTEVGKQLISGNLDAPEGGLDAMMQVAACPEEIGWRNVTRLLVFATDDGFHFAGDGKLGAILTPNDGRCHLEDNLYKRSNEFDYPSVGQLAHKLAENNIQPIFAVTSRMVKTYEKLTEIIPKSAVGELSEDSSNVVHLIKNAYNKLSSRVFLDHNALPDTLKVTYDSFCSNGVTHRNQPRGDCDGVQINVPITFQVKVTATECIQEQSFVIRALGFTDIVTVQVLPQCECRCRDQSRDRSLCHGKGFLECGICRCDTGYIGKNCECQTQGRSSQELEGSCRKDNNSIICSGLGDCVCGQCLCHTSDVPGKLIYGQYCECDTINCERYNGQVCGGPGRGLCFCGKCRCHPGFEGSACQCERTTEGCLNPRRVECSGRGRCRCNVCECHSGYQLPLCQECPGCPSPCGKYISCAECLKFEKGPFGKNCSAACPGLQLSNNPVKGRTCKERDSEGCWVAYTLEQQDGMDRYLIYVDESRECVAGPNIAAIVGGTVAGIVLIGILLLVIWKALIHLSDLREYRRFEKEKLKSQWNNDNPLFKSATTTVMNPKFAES
# CYP2C19 act – increases human CYP2C19 enzyme activity; activation factor at 5 µM; recombinant CYP2C19, luciferin-H EGE luminescence; hits give high values; 0 = fully inhibited enzyme, 1 = untreated enzyme; 96,000 tested, under 10 active; AID 1025; P33261;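 active = activation factor of at least 2 at 5 µM in the primary screen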;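 note: 0 = wells with 2.5 mM tranylcypromine and 1 = vehicle-only wells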
# CYP2C9 inh – human CYP2C9 inhibition | P11712 | CYP2C9 Supersomes, luciferin-H conversion, luminescence | inhibition, % at 5 µM | hit rate 20% among 96,000 | AID 777;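 active = blocking of liver enzyme CYP2C9 beyond about 50% at 5 µM, limit read from the data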
# CYP2C9 act – increases human cytochrome P450 2C9 activity | hit rate 1.4% among 96,000 | activation factor at 5 µM | P11712 | recombinant CYP2C9, luciferin-H conversion, luminescence; hits give high values; factor 1 = untreated enzyme, 0 = blocked;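 active = activation factor of 2 or more for CYP2C9 at a 5 µM dose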;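 note: 0 = sulfaphenazole-blocked wells and 1 = vehicle-only wells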
# Mac1 fbg inh – blocks human CD11b/CD18 adhesion to fibrinogen. hit rate 0.54% among 93,000. inhibition, % at 10 µM. AID 1497. K562 CD11b/CD18 adhesion to fibrinogen, ATPlite luminescence; Mn2+ added to activate the integrin. P05107+P11215;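 active = primary inhibition of 50% or more at 10 µM, then 40% or more on retest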
# Numbers without * were called inactive; . = no result shown. Sampled rows, rich in hits. Any-hit rate of the full collection: about 28%.
SMILES,CYP2C19 inhib,CD11b adhes enh,CYP2C19 act,CYP2C9 inh,CYP2C9 act,Mac1 fbg inh
CC1CC(=O)N(CC(=O)Nc2ccc3c(c2)OCO3)c2ccccc2S1 (stereo unspecified),44,-5,0.6,28,0.7,-6
COc1ccc(-c2[nH]ncc2/C=C(\C#N)C(=O)NC2CC2)cc1,54*,-4,0.5,52*,0.5,-1
OCC1OC(n2nnc3ccccc32)C(O)C(O)C1O (stereo unspecified),-14,1,1.1,-19,1.2,10
COc1ccc(/C=N/NC(=O)c2cccc(Br)c2)cc1Cn1cc(Cl)cn1,46,.,0.5,28,0.7,.
CCOC(=O)N1CCN(C(=O)COc2cccc3c2CCN(Cc2ccc(F)cc2)C3=O)CC1,.,-2,.,.,.,27
COc1ccc(C(=O)C(CN2CCOCC2)c2ccccc2)cc1 (stereo unspecified),56*,-2,0.4,-1,1,2
Cc1cc(-c2cc(N)n(-c3ccccc3)n2)c(C)n1C1CCCC1,34,8,0.7,38,0.6,6
O=C(NC12CC3CC(CC(C3)C1)C2)C12CC3CC(C1)CC(n1cnc(Cl)n1)(C3)C2,27,0,0.7,-2,1,-8
CC(=O)Nc1ccc(S(=O)(=O)Oc2cccc(N3C(=O)C4CC=CCC4C3=O)c2)cc1 (stereo unspecified),43,2,0.6,59*,0.4,6
O=C(Nc1nc(-c2ccccc2)cs1)C1CCCCN1S(=O)(=O)c1ccc(Cl)cc1 (stereo unspecified),30,-6,0.7,95*,0.1,9
Cc1cc(C)c(S(=O)(=O)c2ccccc2)c(OC(=O)c2c(Cl)cc(Cl)cc2Cl)n1,53*,-1,0.5,44,0.6,22
CSc1nc2ncc3c(n2n1)CC1c2ccccc2CCN1C3=O (stereo unspecified),72*,-1,0.3,55*,0.5,-4
C=CCn1c(SCCOc2ccc(OC)cc2)nnc1C(CO)NC(=O)c1ccc(OC)cc1 (stereo unspecified),46,3,0.5,88*,0.1,-12
Clc1ncccc1-c1nc2ccccc2n1Cc1ccccc1,25,.,0.8,21,0.8,.
O=C(CS(=O)(=O)Cc1ccccc1)Nc1nc2ccccc2s1,54*,1,0.5,55*,0.5,-46
CCOC(=O)CC(=O)CSc1nc(-c2cccnc2)ccc1C#N,30,-2,0.7,34,0.7,-18
CCS(=O)(=O)NCCc1cc2ccc(C)cc2[nH]c1=O,-2,.,1,-13,1.1,.
O=C(Cn1cnc2ccccc21)N/N=C/c1ccccc1[N+](=O)[O-],.,5,.,.,.,5
COc1ccc(Cl)cc1NC(=O)CSc1nnc(CN2CCOCC2)n1-c1ccc(Cl)cc1,2,1,1,-4,1,7
CN(C)c1ccc(C=C(c2nnnn2-c2ccccc2)c2nnnn2-c2ccccc2)cc1,.,-2,.,.,.,-10
COC(=O)c1ccc(C)c(NS(=O)(=O)c2ccc(OC)c(OC)c2)c1,82*,2,0.2,58*,0.4,-3
COc1cccc(-n2ccnc2SCC(=O)Nc2nccs2)c1,59*,.,0.4,45,0.5,.
CCc1ccc(/C=C2\Oc3cc(OS(C)(=O)=O)ccc3C2=O)cc1,.,-2,.,.,.,-1
CC(C)CNS(=O)(=O)c1ccc(CCC(=O)Nc2ccc3c(c2)OCCO3)cc1,39,6,0.6,58*,0.4,-4
COc1ccc2c(c1)CCc1sc(NC(=O)c3ccco3)nc1-2,94*,5,0.1,99*,0,-2
SMILES,CYP2C19 inhib,CD11b adhes enh,CYP2C19 act,CYP2C9 inh,CYP2C9 act,Mac1 fbg inh
O=C(COC(=O)C1CCCN1C(=O)c1cccs1)c1ccccc1 (stereo unspecified),88*,-2,0.1,-12,1.1,-5
CCCC(=O)NC(=S)Nc1ccccc1C(=O)OC,59*,.,0.4,28,0.7,.
COC(=O)c1ccc2c(=O)n(Cc3ccco3)c(SCC(=O)Nc3ccc(C)c(Cl)c3)nc2c1,12,47,0.9,77*,0.2,13
CC(C)(C)c1ccc(S(=O)(=O)N2C=CC(C(F)(F)F)=NCC2)cc1,86*,5,0.1,12,0.9,-2
CCOP(=O)(OCC)c1nc(-c2cccc3ccccc23)oc1NCc1ccccc1,30,0,0.7,37,0.6,-68
O=C(CN1C(=O)NC2(CCCCCC2)C1=O)NCc1ccco1,7,2,0.9,6,0.9,0
COc1ccc(NC2=Nc3ccccc3N3C2=Nc2c(c(C)nn2-c2ccc(C)cc2)C3c2cccnc2)cc1 (stereo unspecified),25,32,0.7,56*,0.4,7
CCCc1cc(=O)[nH]c(SCC(=O)N(C)C2CCS(=O)(=O)C2)n1 (stereo unspecified),45,-4,0.5,1,1,-4
Cc1noc(C)c1COC(=O)COc1cccc2c1OC(C)(C)C2,77*,-2,0.2,68*,0.3,-3
O=C(CSc1nc2cc(Cl)ccc2s1)N1CCN(C(=O)c2ccco2)CC1,86*,-3,0.1,86*,0.1,6
O=C(CN(c1ccc(F)cc1)S(=O)(=O)c1ccc2c(c1)OCCO2)N1CCOCC1,11,0,0.9,28,0.7,-7
O=C(NCc1cccs1)c1cccc(N2CCCC2=O)c1,57*,-2,0.4,54*,0.5,-19
COc1cc2c(cc1OC)CN(C(=S)Nc1ccc(C)cc1C)CC2,.,6,.,.,.,-15
CCCOc1ccccc1Nc1nnc(C)c(=O)[nH]1,-6,0,1.1,-9,1.1,-6
N#CCSc1nnc(-c2ccccc2O)n1CCc1ccccc1,41,-2,0.6,-10,1.1,0
N#CC1=C(S)N=C(N)C(c2nc(-c3ccccc3)cs2)C12CCCC2 (stereo unspecified),86*,-4,0.1,98*,0,1
Fc1ccc(C2CC(c3ccccc3)Nc3ncnn32)cc1 (stereo unspecified),53*,-4,0.5,-2,1,2
Cc1ccc(C(=O)CC2(O)C(=O)N(C)c3ccc(Br)cc32)c(C)c1 (stereo unspecified),62*,3,0.4,55*,0.4,27
COc1cccc(C2NC(=O)NC(O)(C(F)(F)F)C2C(=O)c2cccnc2)c1OC (stereo unspecified),92*,-1,0.1,49,0.5,0
COc1ccc(C2N=C(c3ccccc3)C(C)(C)N2O)cc1OC (stereo unspecified),32,-3,0.7,2,1,-7
Cc1ccc2[nH]c(-c3ccccc3)c(CN3CCOCC3)c(=O)c2c1,2,-1,1,-16,1.2,-41
COc1ccc(CCNC(=O)CN2CCC(C)CC2)cc1OC,37,-3,0.6,4,1,18
Cc1ccccc1-n1nc(C)c2cc(C(=O)N3CCN(S(=O)(=O)c4ccc(Cl)cc4)CC3)sc21,47,.,0.5,66*,0.3,.
O=C1CCC(=O)N1CN(C(=O)c1ccco1)c1ccccc1,2,-2,1,1,1,-9
CCOC(=O)N1CCC(NC(=O)c2cc3ccccn3n2)CC1,6,3,0.9,10,0.9,5
Clc1ccc(/C=N/Nc2nc(Cl)nc3ccccc23)cc1,13,9,0.9,21,0.8,-21
